In PubChem BioAssay AID1377 (University of Pittsburgh Molecular Library Screening Center, 2008):
Several values for one entry are separate records, joined by “and”; a condition that tells them apart may be missing. Equal values may be shown once. Hit rate of the full screen: of about 220,000 compounds, about 830 (0.38%) were called active. Many of the other results were omitted from the sample, so actives are more common in it than they were. Values without a mark were called inactive.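 Rule for the calls: active = activation, scaled between plate controls, above about 75% (limit read from the data); inactive = activation under that limit.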

Experiment: rescue of L929 cells from zVAD death – primary screen (AID 1377);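 note: 0% = zVAD with DMSO and 100% = DMSO alone without zVAD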
Details: L929 zVAD necroptosis rescue, ATP luminescence, 24 h, at 10 µM, stronger effect = higher value; with zVAD 60 µM unless noted

Row | Structure (SMILES) | viability rescue
1 | Cc1ccc(NC(=O)Cn2cccc2C2=NC(c3ccccc3)CO2)c(C)c1 (configuration not stated) | -0.00089%
2 | NC1=NC[C@@H](Cc2ccc(O)cc2)N1CC1CCCCC1 | 0.84%
3 | Oc1ccc(/C=N/Nc2ccc(C(F)(F)F)cn2)cc1O | 78.6% (active)
4 | COc1ccccc1/C=C/CN1CCC(CO)(Cc2ccccc2)CC1 | 0.85%
5 | Cc1cc(NC(=O)c2cnn3cccnc23)n(-c2ccccc2)n1 | 77.7% (active)
6 | COc1ccccc1N=Cc1c(O)c2ccccc2oc1=O | -0.1%
7 | COc1ccc(CN2C(=O)C(C)S/C2=N/N=C/c2ccco2)cc1 (configuration not stated) | 0.28%
8 | COCC(=O)N=Nc1c(O)[nH]c2ccccc12 | -0.49% [with zVAD 20 µM]
9 | CC(=O)c1cc(C#N)c(SCC(=O)C(C)(C)C)nc1C | 0.46%
10 | Cc1cccc(C)c1NC(=O)CSc1ccc([N+](=O)[O-])cn1 | 1.1%
11 | CCOc1cccc2c1OC1(CCCCC1)N1N=C(c3cccnc3)CC21 (configuration not stated) | 1.15%
12 | O=C(NC(=S)Nc1ccc2oc(=O)ccc2c1)c1ccc(-c2cccc(Cl)c2Cl)o1 | 0.38%
13 | CNC(=S)N/N=C/c1cn(Cc2ccc(C)cc2)c2ccccc12 | 0.34%
14 | Cc1nccn1CC(=O)N/N=C/c1ccc(O)c(O)c1 | 0.09% [with zVAD 20 µM]
15 | O=C(Nc1ccccc1)Nc1ccc(C(F)(F)F)cn1 | 16.8%
16 | CCOC(=O)C(=O)C1C(=O)Nc2ccccc21 (configuration not stated) | -0.07%
17 | Cc1ccc(NC(=O)COc2ccc(-n3ccnc3)cc2)cc1Cl | 76.3% [with zVAD 20 µM] (active)
18 | CC(C)NC(=O)/C(C#N)=C\c1ccc(N(C)C)c(Br)c1 | 0.11%
19 | Fc1ccc2c(c1)C(c1cccnc1)=NNC(c1cccs1)=N2 | 0.66%
20 | Cc1ccc(NC(=O)c2ccc(Oc3ncccn3)cc2)cc1 | 3.02%
21 | CCn1c(SCC(=O)Nc2ccc(OC)c(OC)c2)nnc1-c1c[nH]c2ccccc12 | 1.56% [with zVAD 20 µM]
22 | COc1cc2c(cc1O)[C@H](Cc1ccc(Oc3cc(C[C@@H]4NCCc5cc(OC)c(O)cc54)ccc3O)cc1)NCC2 | 5.53%
23 | COc1ccc(N=Cc2c(O)[nH]c3ccccc23)cc1OC | 76.4% [with zVAD 20 µM] (active)

Row | Structure (SMILES) | viability rescue
24 | CCOC(=O)N1CCN(C(=O)CSc2ccc(Cl)cc2)CC1 | -0.42% [with zVAD 20 µM]
25 | Cc1cc(C(=O)NNS(=O)(=O)c2ccccc2C(F)(F)F)nn1C(C)(C)C | 0.49%
26 | C=CCn1c(P(C)(=O)O)nc2ccccc21 | 0.44% and 0.28%
27 | Cc1nc(-c2ccccc2)sc1C(=O)/C=C/c1ccccc1 | 0.15% [with zVAD 20 µM]
28 | CCOc1ccc(Nc2nc(Cl)nc(N3CCN(c4ccc(OC)cc4)CC3)n2)cc1 | 0.74%
29 | Cc1csc(NC(=O)Nc2ccccc2[N+](=O)[O-])n1 | 0.75%
30 | O=C(Nc1ccc(Cl)cn1)c1cnn2cccnc12 | -0.65%
31 | CN=c1scc(-c2cc(OC)ccc2OC)n1/N=C/c1c(C)[nH]c2ccccc12 | 3.26% [with zVAD 20 µM]
32 | COc1cc(/C=N/Nc2nc3ccccc3s2)ccc1O | 77.5% (active)
33 | CC(=O)Nc1ccc(S(=O)(=O)NCC(=O)OCc2cc(=O)oc3ccc4ccccc4c23)cc1 | 0.62%
34 | Cc1[nH]c2ccccc2c1SCC(=O)Nc1nccs1 | 1%
35 | Cc1oc(C(N)=O)cc1COc1ccc(C(N)=O)cc1 | 1.12%
36 | Cn1c(=O)c2c(nc(NCc3ccccc3)n2CC(N)=O)n(C)c1=O | -0.38%
37 | CCOC(=O)N1CCN(C(=O)CNC(=O)Cc2ccc(Cl)cc2)CC1 | 80.3% (active)
38 | COc1ccc(Nc2ncc(F)c(N3CCOCC3)n2)cc1 | 75.1% (active)
39 | OCC(CO)(CO)NCc1ccc(-c2ccccc2)cc1 | 3.78%
40 | COc1ccc(CNC(=O)CN2CCC(n3nnc4cc(F)ccc43)CC2)cc1 | -0.59%
41 | Cc1nnc(OCC(=O)NCCC2=CCCCC2)c2ccccc12 | 0.41%
42 | Cc1cc(-n2cnc(-c3cn(C)nc3C)n2)no1 | 80.2% (active)
43 | COCCNC(=O)c1ccccc1NS(=O)(=O)c1ccc(C)c([N+](=O)[O-])c1 | 0.95%
44 | COc1ccc(/C=N/NS(=O)(=O)c2ccc(NC(C)=O)cc2)cc1 | 0.07%
45 | CCc1ccc(C2C(C#N)=C(N)N(N3CCOCC3)C3=C2C(=O)CC(C)(C)C3)s1 (configuration not stated) | -0.95%
46 | O=C(/C=C/c1ccccc1)c1ccccc1O | 1.78%

Row | Structure (SMILES) | viability rescue
47 | CCOC(=O)N1CCN(C(=O)COc2ccc(Cl)cc2C)CC1 | 0.53%
48 | CCCN=C1NC(=O)C(CC(=O)NCCc2ccc(OC)c(OC)c2)S1 (configuration not stated) | 0.51% [with zVAD 20 µM]
49 | O=C(/C=C/c1cccs1)NCc1cccnc1 | 0.04%
50 | COC(=O)c1cccnc1NC(=S)NC(C)C | -0.14%
51 | Cc1cc(=O)oc2cc(OCC(=O)Nc3nnc(C4CC4)s3)ccc12 | -0.67%
52 | CC1CCCCC1NC(=O)/C(C#N)=C/C=C/c1ccccc1[N+](=O)[O-] (configuration not stated) | 77% (active)
53 | Cc1cccc(C(=O)N2CCC(c3nc4ccccc4s3)CC2)c1 | 12.5%
54 | COc1cc(Cl)c(C)cc1NC(=O)COC(=O)c1cc(SC)ccc1Cl | -0.03% [with zVAD 20 µM]
55 | CC1CCCC(C)N1/N=C/c1ccccc1OC(F)F (configuration not stated) | 2.14%
56 | COc1cc(N=Cc2c(O)[nH]c3ccccc23)cc(OC)c1OC | 78.4% [with zVAD 20 µM] (active)
57 | Cc1ccc(NC(=O)C/C(N)=N/O)cc1Cl | 1.11%
58 | COc1cccc(/C=N/NC(=O)CNC(=O)c2ccc(S(=O)(=O)N3CCOCC3)cc2)c1OC | 0.08%
59 | CC(=O)c1ccc(S(=O)(=O)N2CCN(c3nc4c(C)c(C)ccc4cc3C#N)CC2)cc1 | 1.16%
60 | COc1cc(/C=N\Nc2nc(-c3cccs3)c(NC(C)=O)s2)ccc1O | 2.98%
61 | Cc1ccccc1C(=O)N1CCC(C(=O)Nc2ccc(S(=O)(=O)N(C)C(C)C)cc2)CC1 | -0.58%
62 | CC(C)=CCN1CCN(Cc2ccc(Oc3ncccn3)cc2)CC1CCO (configuration not stated) | -0.77%
63 | CCOc1cc2[nH]c(=O)n(Cc3ccc(C(=O)NCCCN4CCCC4=O)cc3)c(=O)c2cc1OCC | 0.03%
64 | COc1ccc(Br)c2c1C(=O)CC2 | 1.09%
65 | COc1ccc(C2CC(c3cccs3)Nc3nnnn32)cc1 (configuration not stated) | 2.51%
66 | Nc1ccc(Nc2ccccc2)cc1 | 0.51% [with zVAD 20 µM]
67 | O=S(=O)(NC1CC1)c1ccc2c3c(cccc13)CC2 | 2.42%
68 | O=C(O)CCn1c(O)c(C=C2N=c3ccccc3=N2)sc1=S | -0.21%
69 | Cc1cc(NC(=O)Nc2ccccc2)n(-c2ccccc2)n1 | 0.11% [with zVAD 20 µM]

Row | Structure (SMILES) | viability rescue
70 | CC(=O)c1cc(C#N)c(SCC(=O)Nc2nccs2)nc1C | 82.9% (active)
71 | COC(=O)c1[nH]c2ccccc2c1NS(=O)(=O)c1ccc(OC)cc1OC | -0.08%
72 | Cc1[nH]c(=O)c(C(=O)/C=C/c2ccccc2)c2c1CCCC2 | 79.8% [with zVAD 20 µM] (active)
73 | Clc1ccc2nc(-c3ccccc3)nc(C(Cl)Cl)c2c1 | 37.5%
74 | O=C(Cn1cnc2ccccc2c1=O)Nc1cccc(S(=O)(=O)N2CCCCC2)c1 | 2.04%
75 | CC[C@H]1CN2CCc3cc(OC)c(OC)cc3[C@@H]2C[C@@H]1C[C@H]1NCCc2cc(OC)c(OC)cc21 | 79.5% (active)
76 | CC(=O)c1ccc(S(=O)(=O)N2CCN(C(=O)/C=C/c3ccc4ccccc4n3)CC2)cc1 | 75.2% (active)
77 | Cc1ccc(S(=O)(=O)N(C)CC(=O)OCC(=O)Nc2ccccc2)cc1 | 0.76%
78 | O=C(COc1ccc(Cl)cc1)NCCC1=CCCCC1 | 0.15% [with zVAD 20 µM]
79 | O=C(/C=C/c1ccccc1[N+](=O)[O-])NCC1CCCO1 (configuration not stated) | 1.4%
80 | CC(=O)Nc1cccc(C(=O)Nc2nc(C)cs2)c1 | -1.49%
81 | Clc1ccc(-c2cc(-c3ccccn3)on2)c(Cl)c1 | -0.1%
82 | O=C(/C=C/c1ccccc1[N+](=O)[O-])OC1CCCCC1=O (configuration not stated) | -0.52%
83 | Cc1ccc(Nc2ccccc2N)cc1 | 75.5% (active)
84 | NC(=O)COC(=O)/C=C/c1ccc2ccccc2n1 | 10.8%
85 | Brc1cc(/C=N/n2cnnc2)oc1Br | 0.56%
86 | CCCOC(=O)c1c(NC(=O)c2cnn3c2NC(c2ccccc2)CC3C(F)(F)F)sc2c1CCCC2 (configuration not stated) | 7.75% [with zVAD 20 µM]
87 | COc1cccc(Nc2nc(N)c([N+](=O)[O-])c(NCc3ccco3)n2)c1 | -0.44%
88 | O=C(Nc1nnc(C2CC2)s1)C1=NN(C2CCS(=O)(=O)C2)C(=O)CC1 (configuration not stated) | 1.75%
89 | COCCN(C(=O)c1ccccc1F)c1c(N)n(Cc2ccccc2)c(=O)[nH]c1=O | 1.78%
90 | Oc1ccc(-c2onc3ccc(Cl)cc23)cc1 | 82.9% (active)
91 | Cc1ccccc1NC(=O)NC1(C(=O)N2CCCC2)CCCCC1 | 4.41%
92 | CCNc1nc(NCC)nc(N/N=C/c2ccc(O)c(OC)c2)n1 | 0.27%
